These results are taken from PubChem BioAssay (Tox21).

Test [1] addresses Aryl hydrocarbon receptor (Homo sapiens) (UniProt P35869). Kind of test: qHTS assay to identify small molecule that activate the aryl hydrocarbon receptor (AhR) signaling pathway (AID 743085).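 Further: HG2L7.5c1 human HepG2 liver cells with stably integrated DRE-driven firefly reporter; series mostly up to about 70 µM; nearly all actives have a fitted effect of over 15% in size.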 An outline of the steps:
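Stably transfected human liver carcinoma cells (HG2L7.5c1; 20 DRE-firefly luciferase) were incubated 5 h, dosed, and kept 24 h at 37C. Agonism was scored from increased luciferase luminescence.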

A short description of test [2]: qHTS assay to identify small molecule that activate the aryl hydrocarbon receptor (AhR) signaling pathway - cell viability counter screen (AID 743086).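 Further: HepG2 liver cells carrying the AhR DRE luciferase reporter; series mostly up to about 70 µM; nearly all actives have a fitted effect of over 45% in size.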 An outline of the steps:
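Cytotoxicity counter screen: CellTiter-Fluor signal (30 min, 37 C) in 4000 HepG2 cells/well carrying the DRE-luciferase reporter, following 24 h compound exposure at 37 C.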

In test [3] the target is Peroxisome proliferator-activated receptor gamma (Homo sapiens) (UniProt P37231). Kind of test: qHTS assay to identify small molecule agonists of the peroxisome proliferator-activated receptor gamma (PPARg) signaling pathway (AID 743094; active means well fitted activation curve with a large enough effect in the signal ratio in the repeat runs, not every such curve was filed as active; the % refers to the signal ratio; further: potency means the concentration at half of the fitted maximal effect). The gist of the method:
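Fluorescence-based beta-lactamase readout in HEK293H PPARg UAS-bla cells after 17 h compound exposure (37C) and 1 h B/G FRET substrate incubation at room temperature.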
A general note: In qHTS, concentration-response curves come from the screen itself.

The target is the same in test [4]. Briefly: qHTS assay to identify small molecule antagonists of the peroxisome proliferator-activated receptor gamma (PPARg) signaling pathway (AID 743191; calls by dose curve; further: series mostly up to about 63 µM; nearly all actives have a fitted effect of over 30% in size). An outline of the steps: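 Beta-lactamase reporter under UAS control in HEK293H PPARg-bla cells; compound treatment 17 h at 37C. Read-out: fluorescence intensity after 1 h room-temperature incubation with LiveBLAzer B/G FRET substrate.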

Test [5] can be described thus: qHTS assay to identify small molecule antagonists of the peroxisome proliferator-activated receptor gamma (PPARg) signaling pathway - cell viability counter screen (AID 743194). Further: nearly all actives have a fitted effect of over 55% in size. The gist of the method: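 Viability was measured as CellTiter-Glo luminescence in GeneBLAzer PPARg UAS-bla HEK293H cells. These cells had been exposed 17 h at 37 C to compounds together with rosiglitazone at 50 nM final, with the beta-lactamase readout taken in the same wells.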

A short description of test [6]: qHTS assay for small molecule agonists of the antioxidant response element (ARE) signaling pathway - cell viability counter screen (AID 743203; calls by dose curve; further: nearly all actives have a fitted effect of over 55% in size). The gist of the method:
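Parallel cytotoxicity read-out for the ARE-bla screen: HepG2 reporter cells, 16 hrs with compounds, then CellTiter-Glo luminescence.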

Test [7] can be described thus: qHTS assay for small molecule activators of the heat shock response signaling pathway (AID 743210; active means well fitted activation curve with a large enough effect in the signal ratio in the repeat runs, with a control signal flat, not every such curve was filed as active; the % refers to the signal ratio; further: series mostly up to about 63 µM). The gist of the method: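 Compound exposure lasted 5 h at 37 C in HeLa cells carrying a heat-shock-element-driven beta-lactamase reporter. Read-out: fluorescence intensity after 2.5 h room-temperature loading with LiveBLAzer B/G FRET substrate.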
Test [8] can be described thus: qHTS assay to identify small molecule agonists of the peroxisome proliferator-activated receptor delta (PPARd) signaling pathway - cell viability counter screen (AID 743211). Further: nearly all actives have a fitted effect of over 55% in size. The gist of the method: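 In the same wells used for beta-lactamase reporter measurement, cytotoxicity is scored by CellTiter-Glo. HEK293H PPARd-bla cells receive compound for 17 h at 37C following a 5 h settling period.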

Test [9] has as its target Peroxisome proliferator-activated receptor delta (Homo sapiens) (UniProt Q03181). Briefly: qHTS assay to identify small molecule agonists of the peroxisome proliferator-activated receptor delta (PPARd) signaling pathway (AID 743212; calls by dose curve;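 further: HEK293H cells with PPARd UAS beta-lactamase reporter GeneBLAzer system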). The gist of the method:
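Beta-lactamase reporter readout: a ratiometric FRET signal from the LiveBLAzer substrate after 2 h at room temperature. Compound exposure at 37 °C in PPARδ-bla HEK293H cells driven by an upstream activator sequence.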

Test [10] can be described thus: qHTS assay to identify small molecule antagonists of the peroxisome proliferator-activated receptor delta (PPARd) signaling pathway - cell viability counter screen (AID 743213). Further: nearly all actives have a fitted effect of over 50% in size. An outline of the steps:
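Cytotoxicity counter screen: CellTiter-Glo luminescence read 30 min after addition, in the same wells as the reporter assay. There, PPARd UAS-bla HEK293H cells (3000/well) were treated 17 h at 37 C with compound and 300 nM L165041.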

A short description of test [11]: qHTS assay to identify small molecule agonists of the farnesoid-X-receptor (FXR) signaling pathway - cell viability counter screen (AID 743218). Further: nearly all actives have a fitted effect of over 45% in size. An outline of the steps: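 Same-well cytotoxicity check on FXR-UAS-bla HEK 293T cells: 5 h attachment, 16 h compound at 37 C, CellTiter-Glo luminescence read at room temperature after 30 min.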
Test [12] addresses Vitamin D3 receptor (Homo sapiens) (UniProt P11473). Briefly: qHTS assay to identify small molecule agonists of the vitamin D receptor (VDR) signaling pathway (AID 743222; calls by dose curve). The gist of the method:
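Using LiveBLAzer B/G FRET detection, agonism was scored in VDR-bla cells exposed overnight (16 h, 37C) to DMSO-dissolved compounds; substrate incubation was 2 h at room temperature.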

The nature of test [13]: qHTS assay to identify small molecule agonists of the vitamin D receptor (VDR) signaling pathway - cell viability counter screen (AID 743224). Further: series mostly up to about 63 µM; nearly all actives have a fitted effect of over 50% in size. The gist of the method:
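Counter screen for cytotoxicity: VDR-bla cells at 2,000 cells/well, 16 h compound exposure, then CellTiter-Glo luminescence after the beta-lactamase measurement.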

The nature of test [14]: qHTS assay for small molecule agonists of the antioxidant response element (ARE) signaling pathway (AID 743202; active means well fitted activation curve with a large enough effect in the signal ratio in the repeat runs, not every such curve was filed as active; the % refers to the signal ratio; further: potency means the concentration at half of the fitted maximal effect). The gist of the method:
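After 16 hours of compound treatment at 37 C, HepG2 cells with a stably integrated ARE-driven beta-lactamase reporter were loaded 2 hours at room temperature with LiveBLAzer B/G FRET substrate and fluorescence intensity measured.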

Test [15] addresses Peroxisome proliferator-activated receptor delta (Homo sapiens) (UniProt Q03181). Kind of test: qHTS assay to identify small molecule antagonists of the peroxisome proliferator-activated receptor delta (PPARd) signaling pathway (AID 743215; active means well fitted inhibition curve with a large enough effect in the signal ratio in the repeat runs, not every such curve was filed as active; the % refers to the signal ratio;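 further: cells stimulated with agonist L165041 at 300 nM final during compound exposure; series mostly up to about 62 µM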). An outline of the steps:
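Screen format: qHTS, antagonist mode. HEK293H PPARd-bla cells received compound and 300 nM L165041 (final), 17 h, 37 C. Beta-lactamase detected via FRET substrate fluorescence, 2 h, room temperature.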

Test [16] is described as follows: qHTS assay to identify small molecule antagonists of the farnesoid-X-receptor (FXR) signaling pathway - cell viability counter screen (AID 743221; active means well fitted cell-killing curve with a large enough effect in the repeat runs, not every such curve was filed as active; further: nearly all actives have a fitted effect of over 50% in size). An outline of the steps: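 Here viability was scored by luminescence after CellTiter-Glo addition to wells already read for beta-lactamase. Prior treatment: compound plus CDCA (50 uM final), 16 h, 37 C, HEK 293T FXR-bla cells.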

Test [17] can be described thus: qHTS assay for small molecule activators of the heat shock response signaling pathway - cell viability counter screen (AID 743209). Further: nearly all actives have a fitted effect of over 50% in size. The gist of the method: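 To flag cytotoxic compounds, HSE-bla HeLa cells plated at 1500 cells/well were dosed for 5 h at 37 C, followed by the reporter FRET read and then CellTiter-Glo, with luminescence recorded 30 min after reagent addition.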

Test [18] addresses Bile acid receptor (Homo sapiens) (UniProt Q96RI1). Briefly: qHTS assay to identify small molecule antagonists of the farnesoid-X-receptor (FXR) signaling pathway (AID 743217; active means well fitted inhibition curve with a large enough effect in the signal ratio in the repeat runs, not every such curve was filed as active; the % refers to the signal ratio). An outline of the steps: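 Quantitative HTS, beta-lactamase reporter format: FXR-UAS-bla HEK 293T cells co-treated 16 h at 37 °C with compounds and 50 uM final chenodeoxycholic acid, then read by B/G FRET fluorescence.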

For test [19] the target is unchanged. Kind of test: qHTS assay to identify small molecule agonists of the farnesoid-X-receptor (FXR) signaling pathway (AID 743220; active means well fitted activation curve with a large enough effect in the signal ratio in the repeat runs, not every such curve was filed as active; the % refers to the signal ratio). An outline of the steps: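 FXR-UAS-bla HEK 293T cells carrying a UAS-driven beta-lactamase reporter were plated for 5 h at 37C/5% CO2, then exposed to DMSO-dissolved Tox21 10K compounds for 16 h at 37C. A LiveBLAzer B/G FRET substrate was loaded for 2 h at room temperature before fluorescence reading.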

For test [20], the target named is Vitamin D3 receptor (Homo sapiens) (UniProt P11473). Kind of test: qHTS assay to identify small molecule antagonists of the vitamin D receptor (VDR) signaling pathway (AID 743223; active means well fitted inhibition curve with a large enough effect in the signal ratio in the repeat runs, not every such curve was filed as active; the % refers to the signal ratio). An outline of the steps:
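Inhibition of agonist-driven VDR signalling is scored in VDR-bla cells: 3 nM final 1alpha,25-dihydroxyvitamin D3 plus compound, 16 h at 37C, then beta-lactamase detection by FRET substrate fluorescence after 2 h.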

Inconclusive results are not listed. Activity calls are given as the source filed them. Unless noted, the call rests on the fitted dose curve; in most records, active means well fitted curve in the direction sought with a large enough effect in the repeat runs; inconclusive means weak or mixed curves; inactive means no such curve, though single readings can be large; an effect the other way counts as inactive or inconclusive.

Aryl hydrocarbon receptor (Homo sapiens), sequence (P35869 whole entry, looked up): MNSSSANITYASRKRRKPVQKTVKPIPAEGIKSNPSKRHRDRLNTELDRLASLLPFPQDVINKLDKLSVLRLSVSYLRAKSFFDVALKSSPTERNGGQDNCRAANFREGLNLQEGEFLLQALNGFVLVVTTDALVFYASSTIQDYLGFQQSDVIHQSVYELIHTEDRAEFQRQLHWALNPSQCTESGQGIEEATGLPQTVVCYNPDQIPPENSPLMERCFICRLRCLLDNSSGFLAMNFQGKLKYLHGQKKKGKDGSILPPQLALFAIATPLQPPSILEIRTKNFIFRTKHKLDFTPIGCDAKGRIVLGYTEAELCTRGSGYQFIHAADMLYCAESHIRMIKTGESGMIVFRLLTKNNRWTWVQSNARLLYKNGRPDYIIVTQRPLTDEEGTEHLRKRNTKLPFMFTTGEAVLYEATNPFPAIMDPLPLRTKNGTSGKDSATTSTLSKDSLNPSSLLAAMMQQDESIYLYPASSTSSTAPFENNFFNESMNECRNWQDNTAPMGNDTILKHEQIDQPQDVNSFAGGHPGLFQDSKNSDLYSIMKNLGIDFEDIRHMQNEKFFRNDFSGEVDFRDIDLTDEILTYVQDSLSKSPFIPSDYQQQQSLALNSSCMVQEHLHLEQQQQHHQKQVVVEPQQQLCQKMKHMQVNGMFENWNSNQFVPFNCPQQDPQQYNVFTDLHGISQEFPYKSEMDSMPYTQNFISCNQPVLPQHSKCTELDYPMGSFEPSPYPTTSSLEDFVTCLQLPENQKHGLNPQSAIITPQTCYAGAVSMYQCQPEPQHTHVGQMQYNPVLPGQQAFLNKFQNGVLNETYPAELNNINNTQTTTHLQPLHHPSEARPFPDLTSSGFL
Peroxisome proliferator-activated receptor gamma (Homo sapiens), sequence (P37231 whole entry, looked up): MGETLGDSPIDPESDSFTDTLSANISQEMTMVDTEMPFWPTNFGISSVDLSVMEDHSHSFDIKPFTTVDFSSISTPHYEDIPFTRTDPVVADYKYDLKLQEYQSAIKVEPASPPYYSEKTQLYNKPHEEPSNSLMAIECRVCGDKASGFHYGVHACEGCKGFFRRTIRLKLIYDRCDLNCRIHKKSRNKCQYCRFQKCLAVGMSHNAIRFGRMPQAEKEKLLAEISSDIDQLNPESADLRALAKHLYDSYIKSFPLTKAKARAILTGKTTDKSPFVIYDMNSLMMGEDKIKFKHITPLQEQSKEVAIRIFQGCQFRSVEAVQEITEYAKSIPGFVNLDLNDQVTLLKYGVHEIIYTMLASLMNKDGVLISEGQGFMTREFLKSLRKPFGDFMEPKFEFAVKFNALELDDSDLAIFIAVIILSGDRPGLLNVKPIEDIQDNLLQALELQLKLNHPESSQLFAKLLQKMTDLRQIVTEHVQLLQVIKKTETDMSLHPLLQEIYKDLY
Vitamin D3 receptor (Homo sapiens), sequence (P11473 whole entry, looked up): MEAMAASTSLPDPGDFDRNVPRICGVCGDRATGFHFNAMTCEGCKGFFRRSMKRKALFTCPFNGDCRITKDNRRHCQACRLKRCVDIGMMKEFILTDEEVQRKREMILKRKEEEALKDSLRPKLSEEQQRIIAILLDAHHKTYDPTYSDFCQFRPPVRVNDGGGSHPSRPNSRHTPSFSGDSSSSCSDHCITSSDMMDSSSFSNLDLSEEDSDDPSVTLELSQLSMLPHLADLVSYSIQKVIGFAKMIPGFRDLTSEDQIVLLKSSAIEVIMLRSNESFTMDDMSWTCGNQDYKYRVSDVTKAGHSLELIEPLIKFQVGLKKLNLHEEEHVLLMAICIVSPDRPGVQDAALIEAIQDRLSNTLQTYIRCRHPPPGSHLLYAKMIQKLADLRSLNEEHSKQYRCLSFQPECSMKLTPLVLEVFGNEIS
Bile acid receptor (Homo sapiens), sequence (Q96RI1 whole entry, looked up): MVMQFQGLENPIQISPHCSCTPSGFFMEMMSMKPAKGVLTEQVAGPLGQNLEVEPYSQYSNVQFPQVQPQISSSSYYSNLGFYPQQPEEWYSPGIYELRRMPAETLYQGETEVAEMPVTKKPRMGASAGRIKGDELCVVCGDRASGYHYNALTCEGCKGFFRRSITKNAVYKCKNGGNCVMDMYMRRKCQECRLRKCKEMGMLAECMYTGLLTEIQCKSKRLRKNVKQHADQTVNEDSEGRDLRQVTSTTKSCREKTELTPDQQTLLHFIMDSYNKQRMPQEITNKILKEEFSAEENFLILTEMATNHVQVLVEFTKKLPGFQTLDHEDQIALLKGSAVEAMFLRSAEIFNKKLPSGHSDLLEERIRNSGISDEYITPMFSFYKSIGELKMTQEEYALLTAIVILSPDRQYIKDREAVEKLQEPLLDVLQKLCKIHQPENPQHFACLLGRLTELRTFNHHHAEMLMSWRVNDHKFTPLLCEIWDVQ
Peroxisome proliferator-activated receptor delta (Homo sapiens), sequence (Q03181 whole entry, looked up): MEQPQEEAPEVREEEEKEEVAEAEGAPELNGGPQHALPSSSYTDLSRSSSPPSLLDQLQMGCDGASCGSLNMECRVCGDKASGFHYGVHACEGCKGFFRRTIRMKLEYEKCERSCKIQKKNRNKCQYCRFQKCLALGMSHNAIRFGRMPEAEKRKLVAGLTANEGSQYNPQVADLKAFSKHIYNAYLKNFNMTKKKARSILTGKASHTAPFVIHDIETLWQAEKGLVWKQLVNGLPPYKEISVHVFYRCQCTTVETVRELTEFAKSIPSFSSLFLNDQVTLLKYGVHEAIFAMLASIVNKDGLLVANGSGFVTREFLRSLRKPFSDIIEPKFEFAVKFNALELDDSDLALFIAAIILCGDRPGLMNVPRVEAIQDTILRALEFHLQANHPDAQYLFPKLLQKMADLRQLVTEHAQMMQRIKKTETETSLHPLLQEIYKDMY

As for `OC[C@@H](O)C(O)[C@@H](O)CO` (stereo partly drawn), the Potency entry in test [1], in [2] and in test [3] was “inactive” throughout. Moreover, the molecule was called inactive in test [4], in test [5], in test [6], in [7], in test [8] and in [9]. Further, the outcome in test [10], in [11], in test [12] and in test [13] was inactive.

In the case of `C=CCCCCCCCC`, the Potency result in [1], in test [2], in test [3] and in [14] was “inactive” each time. For the same molecule, the molecule was called inactive in [4], in test [5], in test [6], in test [7], in test [8] and in [9]. In addition, the result in [10], in test [15], in test [11], in [16], in [12] and in [13] was inactive.

Consider `CCCCCCCCCCCCCCCCCCOCCO`, for which the Potency result in [1], in test [2], in test [3] and in [17] was “inactive” in each case. Besides, the call in [4], in [5], in test [6], in test [7], in [8] and in test [9] was inactive. Also, the call in [18], in test [11], in test [19], in test [16], in [12] and in test [20] was inactive. For the same molecule, the call in test [13] was inactive.

For `O=Cc1cc2ccccc2o1`, the Potency result in test [1], in [2], in test [3] and in test [17] was “inactive” each time. Moreover, the molecule was classed as inactive in test [4], in [5], in test [6], in [7], in test [8] and in [9]. Moreover, the call in test [10], in test [15], in test [11], in test [16], in test [12] and in test [20] was inactive. For the same molecule, the molecule was classed as inactive in test [13].

Consider `COP(=O)(O)OP(=O)(O)OC`, for which the Potency result in test [1], in [2], in test [3], in [14] and in test [17] was “inactive” each time. Also, the molecule was called inactive in test [4], in test [6], in test [7], in test [8], in test [10] and in [11]. In addition, the call in [16], in test [12], in [20] and in test [13] was inactive.

Turning to `CCO`, the Potency result in [1], in [2], in [3], in test [14] and in [17] was “inactive” in each case. Also, the call in test [4], in test [6], in test [7], in test [9], in test [18] and in test [11] was inactive. The call in [19], in [16], in [12] and in [20] was inactive.

Take `O=C(CN1CCNCC1)NC1CCCCC1`: the Potency entry in test [1], in [2], in [3], in [14] and in test [17] was “inactive” throughout. In addition, the result in test [4], in test [6], in test [9], in test [10], in test [15] and in test [11] was inactive. Besides, the molecule was called inactive in [16] and in test [13].

Consider `CC(C)OC(=O)OCOP(=O)(CO[C@H](C)Cn1cnc2c(N)ncnc21)OCOC(=O)OC(C)C`, for which the Potency entry in test [1], in test [2], in test [3] and in test [17] was “inactive” each time. The molecule was classed as inactive in [4], in test [6], in [7], in test [8], in test [9] and in test [10]. For the same molecule, the molecule was called inactive in [11], in [12], in test [20] and in test [13]. Moreover, the Potency in test [14] was 11.9 µM (active).

For `CN(C)C(C)(C)CO`, the Potency entry in test [1], in test [2], in test [3], in [14] and in test [17] was “inactive” each time. The molecule was called inactive in [5], in [6], in test [7], in test [8], in test [9] and in [10]. Further, the call in [18], in test [11], in [19], in test [16], in [12] and in test [20] was inactive. In addition, in test [13], the result was inactive.

For `CC(O)CC(C)O` (stereo not drawn), the Potency result in test [1], in [2], in test [3], in test [14] and in test [17] was “inactive” each time. The molecule was classed as inactive in [4], in test [6], in test [7], in test [8], in test [9] and in test [10]. Also, the molecule was classed as inactive in test [18], in test [11], in test [19], in test [16], in [12] and in test [20]. In addition, the result in [13] was inactive.

Regarding `CC(=O)Nc1ccc(OC(=O)c2ccccc2OC(C)=O)cc1`, the Potency result in test [1], in [2] and in test [3] was “inactive” throughout. Also, the call in test [4], in [5], in [6], in test [9], in test [10] and in [11] was inactive. The molecule was called inactive in test [16], in test [12], in test [20] and in [13].

For the molecule `N#Cc1cscn1`, the Potency result in test [1], in [2], in test [14] and in test [17] was “inactive” in each case. Also, in test [3], the Potency is 54.9 µM (active). For the same molecule, the result in test [4], in test [6], in [7], in test [10], in test [18] and in [11] was inactive. Further, the call in test [19] and in test [13] was inactive.
